Screening results deposited in PubChem by Buhrlage Lab, Dana-Farber Cancer Institute and Novartis Institutes for BioMedical Research (Cambridge, Mass).
The list is not random: actives were taken first. Their share in the collection is about 6.8%.
USP7 inh = blocks human USP7 ubiquitin-rhodamine cleavage; Q93009; inhibition, % at 20 µM; purified USP7, Ub-rhodamine cleavage fluorescence; AID 1645854; 47,000 compounds, 0.3% hits
USP10 inh = inhibitors of human USP10 deubiquitinase. Q14694. purified USP10, Ub-rhodamine fluorescence, 60 min. inhibition, % at 20 µM. 47,000 compounds, 1.1% hits
Target sequence (Q14694 whole entry, looked up): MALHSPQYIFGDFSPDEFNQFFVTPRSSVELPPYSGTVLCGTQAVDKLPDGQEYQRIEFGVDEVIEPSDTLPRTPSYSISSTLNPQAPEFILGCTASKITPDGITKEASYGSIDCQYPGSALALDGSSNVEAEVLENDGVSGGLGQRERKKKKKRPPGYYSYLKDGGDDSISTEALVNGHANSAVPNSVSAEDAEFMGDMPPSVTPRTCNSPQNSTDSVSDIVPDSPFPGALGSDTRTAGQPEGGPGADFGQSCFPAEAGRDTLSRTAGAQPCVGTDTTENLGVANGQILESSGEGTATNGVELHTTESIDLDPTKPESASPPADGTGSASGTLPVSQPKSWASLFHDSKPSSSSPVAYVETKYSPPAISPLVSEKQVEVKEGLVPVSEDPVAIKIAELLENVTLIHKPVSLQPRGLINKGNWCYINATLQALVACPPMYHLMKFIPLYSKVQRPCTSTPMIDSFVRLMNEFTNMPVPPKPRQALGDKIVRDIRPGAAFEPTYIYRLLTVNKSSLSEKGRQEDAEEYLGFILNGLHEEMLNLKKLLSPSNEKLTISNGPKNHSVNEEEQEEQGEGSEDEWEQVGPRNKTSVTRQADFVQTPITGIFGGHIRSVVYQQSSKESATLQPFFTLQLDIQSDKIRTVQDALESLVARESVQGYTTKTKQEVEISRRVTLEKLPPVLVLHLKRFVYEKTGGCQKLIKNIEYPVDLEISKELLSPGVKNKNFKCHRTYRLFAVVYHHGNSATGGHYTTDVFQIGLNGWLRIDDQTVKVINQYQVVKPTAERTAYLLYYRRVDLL
UCHL1 block = inhibitors of human UCHL1 deubiquitinase; P09936; purified UCHL1, Ub-rhodamine cleavage fluorescence; inhibition, % at 20 µM; 47,000 compounds, 0.2% hits
USP8 block = blocks human USP8 ubiquitin-rhodamine cleavage. purified USP8, Ub-rhodamine cleavage fluorescence, 30 min. inhibition, % at 20 µM. 47,000 compounds, 4.2% hits. AID 1645853
OTUD3 block = human OTUD3 deubiquitinase inhibition. purified OTUD3, Ub-rhodamine fluorescence, 2 h. inhibition, % at 25 µM. 47,000 compounds, 0.7% hits
USP28 inh = human USP28 deubiquitinase inhibition; 47,000 compounds, 3% hits; AID 1645857; purified USP28, Ub-rhodamine cleavage fluorescence, 30 min; inhibition, % at 25 µM
Numbers stand for hits; – = inactive; · = not tested or not shown. Cut-off read from the data, not from the text of the source: active = inhibition above about 30%; inactive = the rest.

SMILES | USP7 inh | USP10 inh | UCHL1 block | USP8 block | OTUD3 block | USP28 inh
O=C(c1cccc(S(=O)(=O)Nc2cccc(C(F)(F)F)c2)c1)N1CCCc2ccccc21 | – | – | – | – | – | –
COc1cccc(C2c3[nH]c4ccccc4c3C[C@H]3C(=O)N(c4ccccc4C(=O)NC4CCCCC4)C(=O)N23)c1 (some centres undefined) | – | – | – | – | – | –
COc1ccc(NC(=O)CSc2cn(CC(=O)N3CCCCCC3)c3ccccc23)cc1OC | – | – | – | – | – | –
NC(=O)C1CCN(C(=O)Cn2c(=O)n(-c3ccc(Cl)cc3)c(=O)c3ccccc32)CC1 | – | – | – | – | – | –
CCc1ccc(NC(=O)COC(=O)c2n[nH]c3ccccc23)cc1 | – | – | – | – | – | 43.3
Cc1ccccc1-c1nc(Cn2c(=O)c3cccnc3n(-c3ccccc3)c2=O)c(C)o1 | – | – | – | – | – | –
Cc1cc(NC(=O)Cn2c(=O)n(Cc3ccco3)c(=O)c3ccc(C(=O)NCCc4ccccc4)cc32)n[nH]1 | – | 66 | – | 87 | 77 | 84
COc1cccc(CNc2nc3ccc(C)cc3cc2-c2noc(C)n2)c1 | – | – | – | – | – | –
CN(C(=O)c1ccncc1)[C@H]1CC[C@@]2(C)C[C@H](c3ccccc3)C[C@](C)(O2)[C@@H]1O | – | – | – | – | – | 81
O=C(Oc1coc(CSc2ncccn2)cc1=O)c1ccccc1Br | – | – | – | 35.6 | – | –
CC(=O)Nc1cccc(C(=O)Nc2ccc(CN3CCOCC3)cc2)c1 | – | – | – | – | – | –
O=C(Nc1ccccc1)C1CCN(c2cnc(N3CCCCC3)nc2)CC1 | – | – | – | – | – | –
C=C1CCC[C@]2(C)C[C@H]3OC(=O)C(CNCCc4ccc(OC)c(OC)c4)[C@H]3CC12 (some centres undefined) | – | – | – | – | – | –
O=C(Nc1cccc(Cl)c1)c1ncn2c1CNS(=O)(=O)c1ccccc1-2 | – | 37 | – | – | – | 66
c1cn(-c2ccc(-c3noc([C@@H]4CCCN4C4CCOCC4)n3)cn2)cn1 | – | – | – | – | – | –
CCn1c(SCC(=O)c2c(C)[nH]c3ccccc23)nnc1-c1ccc2c(c1)OCCO2 | – | – | – | – | – | 41
CN1[C@@H](CCC(=O)N2CCC(O)CC2)CNC(=O)[C@@H]2[C@H]1CCN2Cc1cccc(OC(F)(F)F)c1 | – | – | – | 35 | – | –
COc1c(O)c(O)c2c(=O)cc(-c3ccc(O)cc3)oc2c1OC | – | – | – | – | 46.1 | 40.3
Cc1ccc2cccc(OCc3nnc(SCC(=O)c4ccc(Cl)cc4)n3C)c2n1 | – | – | – | 33 | – | –
COC(=O)c1ccc2c(=O)n(CCCCCC(=O)NCCc3ccc(OC)c(OC)c3)c(=O)[nH]c2c1 | – | – | – | 46 | – | –
CCCCn1c(SCC(=O)c2c[nH]c3ccccc23)nnc1-c1ccc(OC)cc1 | – | – | – | – | – | –
CC(OC(=O)CCc1nc2ccccc2[nH]c1=O)C(=O)Nc1cccc(Cl)c1Cl (centres undefined) | – | – | – | – | – | –
CCN1CCN(C(=O)c2ccc3c(c2)NC(=O)C2CCCCN32)CC1 (centres undefined) | – | – | – | – | – | –
Cn1c(SCCOc2ccccc2Cl)nnc1-c1ccc2c(c1)OCCO2 | – | – | – | – | – | 38
O=C(C1CCCC1)N1CCN(c2ccc(-n3cccn3)nn2)CC1 | – | – | – | – | – | –
SMILES | USP7 inh | USP10 inh | UCHL1 block | USP8 block | OTUD3 block | USP28 inh
COc1ccccc1OCCSc1nnc(-c2ccc3c(c2)OCCCO3)n1C | 78 | – | – | – | – | –
Cn1c(CNC(=O)C2CCC2)nc2c1CN(C(=O)c1ccc(C(F)(F)F)cc1)CC2 | – | – | – | – | – | –
COc1ccccc1CN1C[C@H]2NC(=O)c3ccccc3C(=O)[C@@]2(C)C1 | – | – | – | – | – | –
CC(=O)c1ccc(NC(=O)/C(=C/c2ccco2)n2nnnc2-c2ccccc2)cc1 | – | – | – | 62 | – | –
CCc1nc2ccc(Oc3ccc(C(=O)OC)cc3)cc2nc1CC | – | – | – | – | – | –
Cc1cccc(-n2nnc3c(=O)n(CC(=O)Nc4ccc5c(c4)OCCO5)cnc32)c1 | – | – | – | – | – | –
COc1cccc(-n2c(=O)c(C(=O)NCc3ccccc3)c(O)c3cccnc32)c1 | – | – | – | 80 | – | –
CCC1Cc2c(nc(N)c3c(N)nc(N4CCCCC4)c(C#N)c23)O1 (centres undefined) | – | – | – | 76.7 | – | –
CC1=C(C(=O)Nc2ccc(Cl)cc2)C(c2cccnc2)n2ncnc2N1 (centres undefined) | – | – | – | – | – | –
Fc1ccc(OCc2nc(-c3cccc(-c4ccn[nH]4)c3)no2)cc1 | – | – | – | 33.0 | – | 52.4
COc1ccc2cc(C(=O)Nc3ccc4c(c3)NC(=O)C(C)O4)ccc2c1 (centres undefined) | – | – | – | – | – | –
Cc1ccc(Nc2nc(NCc3ccco3)c3ccccc3n2)cc1 | – | – | – | 31 | 35 | 67
CCN1CCN(c2cc(C)nc3nc(CN4CCCCC4C)nn23)CC1 (centres undefined) | – | – | – | – | – | –
Cc1nc(Nc2nnc(C)s2)cc(C2CCCN2)n1 (centres undefined) | – | – | – | – | – | –
CCc1cc(=O)oc2c(C)c(OCC(=O)N3CCC4(O)CCCCC4C3)ccc12 (centres undefined) | – | – | – | – | – | –
CCOc1ccc2[nH]c(=O)c(-c3nc4ccc(C)cn4c3NCc3ccccc3)cc2c1 | – | 31 | – | – | – | 32
CC1(C(=O)NC2CCCC2)Cn2c(ccc2-c2ccco2)C(=O)N1Cc1cccnc1 (centres undefined) | – | – | – | – | – | ·
O=c1cc(-c2nc3sc4c(c3c(=O)[nH]2)CCCC4)oc2ccccc12 | – | – | – | – | – | –
CCOc1cc(N2CCOCC2)c(OCC)cc1NC(=O)c1cc2c(s1)CCC2 | – | – | – | 50 | – | –
CCC(C)NC(=O)Cn1c(=O)[nH]c2c(-c3ccccc3)c[nH]c2c1=O (centres undefined) | – | – | – | – | – | ·
COc1ccc(C(=O)N2Cc3ccccc3CC23CCCN(C(=O)Cc2cnc[nH]2)C3)cc1 (centres undefined) | – | – | – | – | – | –
CN1CCN(Cc2cccnc2)C(=O)C12CCN(c1nccs1)CC2 | – | – | – | – | – | –
COc1ccc(NC(=O)c2cc(S(=O)(=O)N(C)C)ccc2N2CCCC2)cc1Cl | – | – | – | – | – | –
Cc1ccc(NC(=O)Cc2nnc3c(-c4nc(C5CC5)no4)cccn23)cc1F | 52.6 | 53.8 | 31.5 | 93.4 | – | –
Cn1c(=O)n(C2CCN(Cc3ccsc3)CC2)c2ncncc21 | – | – | – | – | – | –
CC(=O)c1cccc(NC(=O)c2cc(-c3cccnc3)n[nH]2)c1 | – | – | – | – | – | 91
Cc1nn(-c2ccccc2)c2c1C1(C(=O)Nc3ccccc31)N1C(=N2)Sc2ccccc21 (centres undefined) | 83 | – | – | – | – | –
